Here are results for five compounds from PubChem BioAssay.

Calls of active or inactive are those of the source.

Experiment [1] is described as follows: binders of probe aFSTL3 on microarray, primary screen, stem cell growth factor project, biochemical, small-molecule microarray, fluorescence 635/667 (AID 1064).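 Note: measures binding of the biotinylated anti-FSTL3 antibody to printed compounds.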 The conditions noted are these: higher = more signal.
The nature of experiment [2]: binders from COS7 lysate, DM2A8 probe, primary screen, torsin A project, cell lysate, small-molecule microarray, fluorescence 635/667 (AID 1065). The settings on record: higher = more signal, COS7 lysate expressing mutant human TOR1A.
A short description of experiment [3]: binders of probe aFGF2 on microarray, primary screen, stem cell growth factor project, biochemical, small-molecule microarray, fluorescence 635/667 (AID 1067).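 Note: measures binding of biotinylated aFGF2 protein to printed compounds on slides; z-score merges feature fluorescence and signal-to-noise across triplicate slides.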 The settings on record: higher = more signal.
Experiment [4] is described as follows: binders of probe aFGF10 on microarray, primary screen, stem cell growth factor project, biochemical, small-molecule microarray, fluorescence 635/667 (AID 1071).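 Note: score merges 667 nm spot intensity and signal to noise from triplicate slides.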 The settings on record: higher = more signal.
Experiment [5] addresses Neurogenic locus notch homolog protein 2 (Homo sapiens) (UniProt Q04721). In words: Notch2 binders on small-molecule microarrays, primary screen, biochemical, small-molecule microarray, 635 nm fluorescence, stem cell growth factors (AID 1073). The settings on record: Notch2 binding, higher = more signal.
In experiment [6] the target is Pro-neuregulin-1, membrane-bound isoform (Homo sapiens) (UniProt Q02297). Kind of experiment: NRG1 binders on small-molecule microarrays, primary screen, psychiatric disease protein project, biochemical, small-molecule microarray, fluorescence 635/667 (AID 1075).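 Note: score combines 667 nm spot fluorescence with signal to noise.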 The settings on record: NRG1 binding, 635 nm fluorescence, higher = more signal.
Experiment [7] deals with Neuregulin-1 EGF-like domain. Kind of experiment: binders of neuregulin-1 EGF-like domain, primary screen, biochemical, small-molecule microarray, 635 nm fluorescence (AID 1081).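 Note: binding of the protein to compounds printed on small-molecule microarray slides.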 The settings on record: small-molecule microarray binding, higher = more signal.
Experiment [8] is described as follows: FRG1 promoter luciferase signal modulators, primary screen, FRG1 inhibition for FSHD, cell-based, C2C12 myotubes, firefly/Renilla luciferase, luminescence (AID 1084). The settings on record: higher = more signal, called active from +8 up or from −8 down.
Experiment [9] can be described thus: binders of probe aFST on microarray, primary screen, stem cell growth factor project, biochemical, small-molecule microarray, fluorescence 635/667 (AID 1086).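 Note: score merges 667 nm fluorescence with signal-to-noise of each printed compound spot.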 The settings on record: higher = more signal.
A short description of experiment [10]: binders of probe aHhip on microarray, primary screen, stem cell growth factor project, biochemical, small-molecule microarray, fluorescence 635/667 (AID 1087).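 Note: score merges spot fluorescence at 667nm with spot signal to noise ratio.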 The settings on record: higher = more signal.
The test system of experiment [11] is PRMT1 (protein arginine N-methyltransferase 1). Kind of experiment: PRMT1 binders on small-molecule microarrays, primary screen, biochemical, small-molecule microarray, 635 nm fluorescence (AID 1088).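 Note: binding of Prmt1 protein to compounds spotted on small-molecule microarray slides.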 The settings on record: small-molecule microarray binding, higher = more signal.
Experiment [12] can be described thus: yeast growth modulation, basal conditions, primary screen, YJM789 clinical isolate, OD600, 24 h (AID 1089).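 Note: growth of clinical yeast isolate S. cerevisiae YJM 789 seeded 1000 cells per well; test concentration not given here.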 The settings on record: S. cerevisiae YJM789 growth, higher = more signal, called active from +8 up or from −8 down.
Experiment [13] in a line: fission yeast growth modulation, primary screen, strain 972, OD600, 24 h, no modulator (AID 1090).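 Note: basal condition with compound alone and no growth modifier present; test concentration not given here.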 The conditions noted are these: S. pombe 972 growth, higher = more signal, called active from +8 up or from −8 down.
Experiment [14] is described as follows: S. cerevisiae growth modulation with rapamycin, primary screen, strain BY4716, OD600, 96 h (AID 1091). Note: test concentration not given here. The settings on record: higher = more signal, called active from +8 up or from −8 down.
The target in experiment [15] is Torsin-1A-interacting protein 2 (Homo sapiens) (UniProt Q8NFQ8). Kind of experiment: LULL1 binders on small-molecule microarray, primary screen, cell lysate, human LULL1 lysate, 635/667 nm fluorescence (AID 1092).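 Note: probe is lysate of COS7 cells overexpressing human LULL1; score merges per-feature 667 nm fluorescence with signal-to-noise.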 The conditions noted are these: hLULL1 lysate binding, 635 nm fluorescence, higher = more signal.
Experiment [16] in a line: E. coli growth modulation, two-sided OD650, primary screen, E. coli filamentation project, strain DRC41, 24 h (AID 1093).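 Note: MC1000 strain lacking acrAB efflux and sulA so SOS filamentation is blocked; test concentration not given here.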 The conditions noted are these: OD650, 24 h, higher = more signal, called active from +8 up or from −8 down.
A short description of experiment [17]: small-molecule microarray binders of probe aLefty2, primary screen, biochemical, biotinylated probe, 635/667 nm fluorescence (AID 1094).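 Note: score merges spot fluorescence near 667 nm with spot signal-to-noise ratio.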 The settings on record: higher = more signal.
The test system of experiment [18] is Noggin (protein binding on small-molecule microarray). In words: Noggin binders on small-molecule microarray, primary screen, biochemical, 635/667 nm fluorescence (AID 1095).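 Note: score merges 667 nm feature fluorescence with signal to noise over triplicate slides.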 The settings on record: 635 nm fluorescence, higher = more signal.
For experiment [19], the target named is Neurogenic locus notch homolog protein 3 (Homo sapiens) (UniProt Q9UM47). In words: NOTCH3 binders on small-molecule microarray, primary screen, biochemical, 635/667 nm fluorescence (AID 1096). The settings on record: NOTCH3 binding, 635 nm fluorescence, higher = more signal.
Chain of Neurogenic locus notch homolog protein 3 (Homo sapiens) (Q9UM47 whole entry, looked up): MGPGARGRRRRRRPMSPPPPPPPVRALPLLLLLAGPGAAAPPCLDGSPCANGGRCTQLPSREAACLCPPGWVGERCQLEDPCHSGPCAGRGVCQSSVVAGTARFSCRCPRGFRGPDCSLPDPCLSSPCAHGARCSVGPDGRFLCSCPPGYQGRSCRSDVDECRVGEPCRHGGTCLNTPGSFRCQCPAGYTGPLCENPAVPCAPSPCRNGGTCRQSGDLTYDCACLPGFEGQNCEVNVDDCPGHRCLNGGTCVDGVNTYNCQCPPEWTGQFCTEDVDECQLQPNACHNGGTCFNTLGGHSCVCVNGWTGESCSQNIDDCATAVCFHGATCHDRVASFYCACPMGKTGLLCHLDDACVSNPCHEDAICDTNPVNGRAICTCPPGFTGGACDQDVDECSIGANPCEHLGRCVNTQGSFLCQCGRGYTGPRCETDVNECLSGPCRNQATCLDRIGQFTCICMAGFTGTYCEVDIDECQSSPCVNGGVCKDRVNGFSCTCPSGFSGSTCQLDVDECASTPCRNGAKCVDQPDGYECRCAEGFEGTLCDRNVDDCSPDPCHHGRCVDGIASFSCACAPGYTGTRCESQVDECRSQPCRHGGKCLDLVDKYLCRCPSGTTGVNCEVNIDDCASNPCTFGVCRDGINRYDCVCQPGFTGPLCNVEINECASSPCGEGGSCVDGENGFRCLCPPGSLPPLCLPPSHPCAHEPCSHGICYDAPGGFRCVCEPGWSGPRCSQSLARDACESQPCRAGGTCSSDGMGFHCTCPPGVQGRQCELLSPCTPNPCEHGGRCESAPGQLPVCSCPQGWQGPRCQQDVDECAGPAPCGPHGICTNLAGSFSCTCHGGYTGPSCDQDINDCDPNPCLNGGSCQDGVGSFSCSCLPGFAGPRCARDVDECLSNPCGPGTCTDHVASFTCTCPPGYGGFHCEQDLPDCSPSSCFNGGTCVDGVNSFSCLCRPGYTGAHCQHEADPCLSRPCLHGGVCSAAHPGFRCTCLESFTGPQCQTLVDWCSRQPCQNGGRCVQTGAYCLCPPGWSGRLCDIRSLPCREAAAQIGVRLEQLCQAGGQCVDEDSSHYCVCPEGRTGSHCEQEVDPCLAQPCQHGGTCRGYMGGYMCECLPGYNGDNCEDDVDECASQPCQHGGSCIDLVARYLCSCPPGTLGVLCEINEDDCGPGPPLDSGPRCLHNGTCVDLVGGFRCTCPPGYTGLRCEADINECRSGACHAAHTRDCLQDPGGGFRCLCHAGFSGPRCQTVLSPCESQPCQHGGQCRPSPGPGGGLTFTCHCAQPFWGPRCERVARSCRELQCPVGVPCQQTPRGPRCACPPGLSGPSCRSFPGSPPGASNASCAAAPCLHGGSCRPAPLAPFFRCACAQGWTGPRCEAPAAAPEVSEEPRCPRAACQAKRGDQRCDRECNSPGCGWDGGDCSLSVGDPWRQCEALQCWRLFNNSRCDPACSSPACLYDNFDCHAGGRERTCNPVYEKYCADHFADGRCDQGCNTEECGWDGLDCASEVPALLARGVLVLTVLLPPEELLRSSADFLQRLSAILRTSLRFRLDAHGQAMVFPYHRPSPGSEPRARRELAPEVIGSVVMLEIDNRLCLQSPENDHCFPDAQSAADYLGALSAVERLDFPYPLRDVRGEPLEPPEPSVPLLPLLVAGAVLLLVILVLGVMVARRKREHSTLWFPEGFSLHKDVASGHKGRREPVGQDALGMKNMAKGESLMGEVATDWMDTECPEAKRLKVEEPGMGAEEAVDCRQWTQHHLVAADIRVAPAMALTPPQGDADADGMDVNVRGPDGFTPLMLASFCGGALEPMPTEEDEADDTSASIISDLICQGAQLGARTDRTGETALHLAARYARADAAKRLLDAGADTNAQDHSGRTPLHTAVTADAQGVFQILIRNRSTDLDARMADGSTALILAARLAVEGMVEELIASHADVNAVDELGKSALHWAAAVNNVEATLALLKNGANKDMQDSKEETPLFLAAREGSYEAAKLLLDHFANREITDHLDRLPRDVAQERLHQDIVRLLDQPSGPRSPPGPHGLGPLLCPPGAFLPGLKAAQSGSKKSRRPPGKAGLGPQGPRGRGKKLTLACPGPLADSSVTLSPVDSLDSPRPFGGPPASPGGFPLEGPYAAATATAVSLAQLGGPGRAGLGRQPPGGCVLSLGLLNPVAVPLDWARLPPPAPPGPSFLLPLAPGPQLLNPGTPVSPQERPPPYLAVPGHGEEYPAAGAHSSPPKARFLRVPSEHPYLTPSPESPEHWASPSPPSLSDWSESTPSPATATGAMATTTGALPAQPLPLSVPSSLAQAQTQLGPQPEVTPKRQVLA
The nature of experiment [20]: small-molecule microarray binders of probe aEGFR, primary screen, biochemical, biotinylated probe, 635/667 nm fluorescence (AID 1097).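 Note: probe is a biotinylated anti-EGFR antibody binding compounds printed on slides; score combines fluorescence near 667 nm and signal to noise of each spot.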 The settings on record: higher = more signal.

Chain of Neurogenic locus notch homolog protein 2 (Homo sapiens) (Q04721 whole entry, looked up, canonical isoform): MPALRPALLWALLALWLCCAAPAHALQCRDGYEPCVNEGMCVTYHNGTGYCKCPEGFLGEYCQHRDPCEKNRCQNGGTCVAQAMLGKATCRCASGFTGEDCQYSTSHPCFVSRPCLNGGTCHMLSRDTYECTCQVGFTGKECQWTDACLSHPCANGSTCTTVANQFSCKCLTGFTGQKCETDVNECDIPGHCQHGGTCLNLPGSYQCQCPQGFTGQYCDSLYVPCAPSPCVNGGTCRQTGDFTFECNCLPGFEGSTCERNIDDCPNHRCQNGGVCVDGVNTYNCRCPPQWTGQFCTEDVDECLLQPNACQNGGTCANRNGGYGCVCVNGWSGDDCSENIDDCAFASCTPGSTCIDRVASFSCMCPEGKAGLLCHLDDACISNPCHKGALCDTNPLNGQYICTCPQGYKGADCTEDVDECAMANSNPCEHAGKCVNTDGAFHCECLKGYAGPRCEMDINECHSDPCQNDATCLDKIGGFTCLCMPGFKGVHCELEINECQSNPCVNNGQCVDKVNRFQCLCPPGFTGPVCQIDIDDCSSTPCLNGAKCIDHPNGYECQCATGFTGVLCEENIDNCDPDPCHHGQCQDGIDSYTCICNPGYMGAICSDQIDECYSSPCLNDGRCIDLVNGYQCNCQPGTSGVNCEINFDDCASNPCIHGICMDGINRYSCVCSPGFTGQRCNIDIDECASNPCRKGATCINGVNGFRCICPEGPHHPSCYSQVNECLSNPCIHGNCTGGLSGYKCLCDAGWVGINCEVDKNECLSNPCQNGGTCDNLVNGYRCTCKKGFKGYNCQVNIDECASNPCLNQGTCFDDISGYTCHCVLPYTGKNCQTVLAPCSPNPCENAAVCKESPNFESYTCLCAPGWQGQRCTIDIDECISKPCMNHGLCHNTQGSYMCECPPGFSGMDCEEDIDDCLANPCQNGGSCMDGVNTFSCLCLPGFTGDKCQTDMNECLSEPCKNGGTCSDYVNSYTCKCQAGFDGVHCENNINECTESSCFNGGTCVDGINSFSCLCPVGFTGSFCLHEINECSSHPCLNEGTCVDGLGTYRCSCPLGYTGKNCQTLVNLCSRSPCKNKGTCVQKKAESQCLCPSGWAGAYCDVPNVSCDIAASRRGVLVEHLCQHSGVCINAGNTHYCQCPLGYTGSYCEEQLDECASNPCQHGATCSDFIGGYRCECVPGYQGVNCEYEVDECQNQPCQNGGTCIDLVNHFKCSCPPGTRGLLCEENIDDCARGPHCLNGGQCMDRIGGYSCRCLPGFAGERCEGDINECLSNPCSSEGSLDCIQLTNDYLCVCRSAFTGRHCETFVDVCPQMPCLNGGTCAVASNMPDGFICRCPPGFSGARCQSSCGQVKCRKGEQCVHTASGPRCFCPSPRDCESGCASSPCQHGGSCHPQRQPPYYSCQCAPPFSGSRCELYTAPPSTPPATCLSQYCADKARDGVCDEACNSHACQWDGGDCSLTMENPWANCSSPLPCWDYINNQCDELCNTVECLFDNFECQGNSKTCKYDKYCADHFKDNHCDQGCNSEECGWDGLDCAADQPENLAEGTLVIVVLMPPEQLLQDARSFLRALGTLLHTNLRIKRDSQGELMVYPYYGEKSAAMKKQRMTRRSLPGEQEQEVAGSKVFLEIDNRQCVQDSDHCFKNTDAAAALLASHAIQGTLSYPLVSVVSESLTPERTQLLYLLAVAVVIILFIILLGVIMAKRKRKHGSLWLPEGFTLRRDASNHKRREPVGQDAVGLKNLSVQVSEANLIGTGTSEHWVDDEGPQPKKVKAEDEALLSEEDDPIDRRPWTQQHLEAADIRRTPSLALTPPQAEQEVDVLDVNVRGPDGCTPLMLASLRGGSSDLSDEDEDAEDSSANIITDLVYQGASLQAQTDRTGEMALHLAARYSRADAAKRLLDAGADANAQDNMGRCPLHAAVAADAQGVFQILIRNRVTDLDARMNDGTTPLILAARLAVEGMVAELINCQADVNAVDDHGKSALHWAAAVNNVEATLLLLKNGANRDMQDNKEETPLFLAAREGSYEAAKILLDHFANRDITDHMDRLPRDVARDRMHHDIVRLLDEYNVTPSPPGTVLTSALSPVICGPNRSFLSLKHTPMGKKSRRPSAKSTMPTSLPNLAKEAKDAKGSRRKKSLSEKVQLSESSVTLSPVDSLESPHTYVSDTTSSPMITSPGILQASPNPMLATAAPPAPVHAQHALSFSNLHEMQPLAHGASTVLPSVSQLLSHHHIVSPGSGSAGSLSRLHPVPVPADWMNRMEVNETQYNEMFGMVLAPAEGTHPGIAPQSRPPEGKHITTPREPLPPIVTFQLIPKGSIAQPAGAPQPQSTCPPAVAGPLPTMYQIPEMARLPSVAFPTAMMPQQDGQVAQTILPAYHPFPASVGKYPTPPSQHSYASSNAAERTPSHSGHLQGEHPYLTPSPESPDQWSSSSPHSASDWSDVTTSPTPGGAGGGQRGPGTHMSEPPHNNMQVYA

In the case of `COCCOC(=O)N1C(=O)[C@@]2(c3cc(C#CCC(C(=O)OC)C(=O)OC)ccc31)[C@H](C(=O)Nc1nc3ccccc3s1)[C@H]1C(=O)O[C@H](c3ccccc3)[C@H](c3ccccc3)N1[C@@H]2c1ccc(OCCO)cc1`, the composite z-score in experiment [1] was 0.357; in experiment [2], 0.773; in experiment [3] it was 0.224; in experiment [4] it was 0.81; in experiment [5], 1.22; in experiment [6], 0.166. For the same compound, the composite z-score in experiment [7] is 1.23; in experiment [9] it was 0.853; in [10], -0.0699; in [11], 1.54; in experiment [15], 1.43; in experiment [17] it was 0.483. Also, the composite z-score in experiment [18] stood at 1.89; in [19], 1.05; in experiment [20] it was 0.232. Further, the z-score is 4.17 (inactive) in experiment [8]; 1.74 (inactive) in [12]; 0.657 (inactive) in [13]; 2.14 (inactive) in [14]; 1.43 (inactive) in experiment [16].
Regarding `C=CCNC(=O)[C@H]1[C@@H]2C(=O)O[C@@H](c3ccccc3)[C@@H](c3ccccc3)N2[C@@H](c2ccc(OCCO)cc2)[C@]12C(=O)Nc1ccc(C#CC3(O)CCCCCC3)cc12`, the composite z-score was 0.604 in experiment [1]; 0.648 in [2]; -0.0065 in experiment [3]; 1.1 in experiment [4]; 1.54 in experiment [5]; 1.43 in [6]. The composite z-score in [7] was 1.1; in [9], 0.229; in experiment [10] it was 0.306; in experiment [11], 1.53; in experiment [15], 2.11; in experiment [17], 0.323. Further, the results for the composite z-score in experiment [18], in [19] and in [20] were 1.4, 1.08 and 0.0432, respectively. Further, the z-score in experiment [8] is -0.486 (inactive); in experiment [12], 2.3 (inactive); in experiment [13], 1.42 (inactive); in experiment [14], 5.09 (inactive); in experiment [16] it was 1.61 (inactive).
For the compound `N#Cc1ccc(-c2cccc(=O)o2)cc1`, the composite z-score in experiment [1] was -0.5; in [2] it was 0.316; in experiment [3] it was -0.103; in experiment [4], 0.248; in [5] it was 0.601; in experiment [6] it was 0.114. Also, the composite z-score is 0.678 in [7]; 0.445 in [9]; -0.166 in experiment [10]; 1 in experiment [11]; 0.552 in experiment [15]; -0.212 in [17]. Also, the composite z-score was 0.671 in [18], 0.718 in experiment [19] and -0.0794 in [20]. Besides, the z-score was 0.563 (inactive) in experiment [8]; -0.24 (inactive) in [12]; -0.537 (inactive) in [13]; 0.805 (inactive) in experiment [14]; -0.675 (inactive) in experiment [16].
With `COCCOC(=O)N1C(=O)[C@@]2(c3cc(C#CCNC(N)=O)ccc31)[C@H](C(=O)Nc1nc3ccccc3s1)[C@H]1C(=O)O[C@H](c3ccccc3)[C@H](c3ccccc3)N1[C@@H]2c1ccccc1OCCO`, the composite z-score in experiment [1] is -0.35; in [2] it was 0.578; in experiment [3] it was -0.0569; in experiment [4], 0.475; in experiment [5], 0.809; in experiment [6], 0.257. For the same compound, the composite z-score in experiment [7] is 0.635; in experiment [9], 0.71; in experiment [10] it was -0.102; in experiment [11], 1.56; in experiment [15], 1.11; in experiment [17], 0.146. The composite z-score turned out to be 1.14 in experiment [18], 0.907 in [19] and 0.359 in experiment [20]. Moreover, the z-score in experiment [8] is 0.36 (inactive); in experiment [12], 0.236 (inactive); in experiment [13], 1.81 (inactive); in [14] it was 3.17 (inactive); in experiment [16] it was 1.17 (inactive).
As to `NC(=O)NCC#Cc1ccc2c(c1)[C@]1(C(=O)N2)[C@H](c2ccc(OCCO)cc2)N2[C@H](c3ccccc3)[C@H](c3ccccc3)OC(=O)[C@H]2[C@@H]1C(=O)NC[C@H](O)c1ccccc1`, the composite z-score is -0.142 in [1]; -0.329 in experiment [2]; -0.0586 in [3]; 0.029 in experiment [4]; 0.322 in experiment [5]; 0.577 in experiment [6]. In addition, the composite z-score in [7] is -0.164; in experiment [9], 0.103; in experiment [10] it was -0.134; in [11], 0.26; in experiment [15], 0.741; in experiment [17], 0.0041. The composite z-score in experiment [18] is 0.565; in [19], -0.311; in experiment [20], -0.141. Further, the z-score in experiment [8] was -0.0847 (inactive); in experiment [12] it was 2.87 (inactive); in experiment [13], 1.98 (inactive); in experiment [14], 3.9 (inactive); in experiment [16] it was 2.55 (inactive).
